PubChem BioAssay
Several values for one entry are separate records, joined by “and”; a condition that tells them apart may be missing. Equal values may be shown once. Activity calls are given as the source filed them.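 The calls were made as follows, unless noted: active = mean z-score across replicates of 1.96 or higher in either the MELAS or the Rieske mutant cell line; inactive = the rest.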

Experiments:
[1] = Wnt pathway potentiators raising nuclear beta-catenin – imaging, WNT3A-conditioned medium, mouse C2C12, NPC library, primary screen (AID 1117326; in the data active = nuclear beta-catenin stimulation mostly above about 4.2%, no sharp cut-off; inactive = mostly below about 10%); settings: stronger effect = higher value
[2] = stimulators of insulin release from INS-1E, primary screen, cell-based, 5 mM glucose, NPC library (AID 1117329;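 active = compound raises insulin release from rat beta cells at 5 mM glucose, no numeric limit stated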); settings: rat INS-1E insulin secretion, at 10 µM, stronger effect = higher value
[3] = growth inhibition of GSK3B-pretreated HCT116 cells – cell-based, CellTiter-Glo, 0.2 to 20 µM (AID 1117336;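 active = compounds lowering colon cancer cell viability after pretreatment blocking the GSK3B kinase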); settings: HCT116 viability after GSK3B inhibitor, at 20 µM, stronger effect = higher value
[4] = inhibition of endothelial tube formation, primary screen, imaging, VEGF stimulated, CD31 staining, tube area, NPC library (AID 1117340;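 active = compound that reduces growth-factor-driven endothelial tube area in a mixed cell culture, no cutoff stated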); settings: VEGF-stimulated ADSC/ECFC co-culture, at 10 µM, stronger effect = higher value
[5] = GLP1 release stimulators, primary, NCI-H716, NPC library (AID 1117341;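 active = compound raises GLP1 secretion from the human gut endocrine cells, with no numeric limit stated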); settings: NCI-H716 cells, at 10 µM, stronger effect = higher value
[6] = HCT116 colon cancer cell growth inhibition, primary screen, CellTiter-Glo luminescence, NPC library (AID 1117342;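 active = compounds that lower survival of HCT116 colon cancer cells in the luminescence readout, no numeric limit stated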); settings: at 20 µM (top of the series)
[7] = reduced SW480 viability measured with CellTiter-Glo, NPC library, primary (AID 1117343;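 active = compounds that lower viability of the colon cancer cells in the luminescence readout, with no numeric limit stated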); settings: CellTiter-Glo luminescence; at 20 µM (top of the series) unless noted
[8] = NPC library primary testing for decreased DLD-1 cell viability via CellTiter-Glo (AID 1117346;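 active = compounds that lower survival of DLD-1 colon cancer cells in the luminescence readout, no cutoff given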); settings: DLD-1 viability, CellTiter-Glo luminescence; at 20 µM (top of the series)
[9] = EMT-state selective cytotoxicity in co-culture – imaging, PC-3E GFP, TEM4-18 mCherry, primary screen (AID 1345086;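 active = compounds killing one labelled cell type while sparing the other, by normalised counts and ratio limits, not self-fluorescent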;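 as to all read-outs here: cells exposed to compound for 72 h before imaging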;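 as to red/green cell ratio (normalised): normalised mesenchymal count divided by normalised epithelial count so high means epithelial killing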); settings: PC-3E GFP / TEM4-18 mCherry co-culture, imaging cell counts, at 1 µM; for red/green cell ratio (normalised): actives lie on both sides, counts scaled to control wells, 1 = unselective
[10] = viability loss with induced miR-34 in A549 – imaging, A549 dox-inducible miR-34, nuclei and caspase counts, primary screen (AID 1347080;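 active = compounds whose cell count with miR-34 switched on is under 0.7 times the count with it off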); settings: A549 miR-34 inducible, Hoechst nuclei count, 48 h
[11] = MELAS cybrid and Rieske KO viability enhancers – cell-based, MELAS cybrids, Rieske KO mouse fibroblasts, CellTiter-Glo, primary screen (AID 1508586); settings: low glucose;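 also: z relative to plate mean and SD of compound and empty wells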
[12] = molecular target: NAD(+) hydrolase SARM1 (Homo sapiens) (UniProt Q6SZW1); experiment: blocking NAD cleavage by SARM1 SAM-TIR – cell lysate, NAD-Glo luminescence (AID 1508614;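 active = compound whose remaining NAD level is above about 45 nM, limit read from the data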;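 also: higher remaining NAD means stronger inhibition of SARM1 NADase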); settings: SAM-TIR HEK293T lysate NADase, at 1 µM, stronger effect = higher value
[13] = P. berghei load reduction in hepatocytes – cell-based, HepG2, luciferase luminescence, HepG2 viability, primary screen (AID 624349; in the data active = parasite load remaining mostly below about 12%, no sharp cut-off; inactive = mostly above about 10%;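 also: 100% = mean of DMSO negative control wells on the same plate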); settings: P. berghei liver stage in HepG2, luciferase luminescence, concentration not given here; parasite load remaining: stronger effect = lower value; viability: measured here: HepG2 viability without parasites
[14] = compounds altering viability of human ES cells (AID 493140; call rule not given here;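 also: cells exposed to compounds for four days before counting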); settings: human embryonic stem cell survival screen; stronger effect = higher value
[15] = measured here: epithelial PC-3E GFP cell survival
[16] = measured here: mesenchymal TEM4-18 mCherry cell survival
[17] = stronger effect = lower value, cell number ratio, induced over uninduced
[18] = measured here: relative caspase fold change +Dox/-Dox
[19] = measured here: total cells with miR-34 induction, stronger effect = lower value
[20] = measured here: total cells without miR-34 induction
[21] = MELAS cybrid survival, CellTiter-Glo 48 h, stronger effect = higher value
[22] = Rieske KO mouse fibroblast survival, CellTiter-Glo 72 h

Sequence of NAD(+) hydrolase SARM1 (Homo sapiens) (Q6SZW1 whole entry, looked up): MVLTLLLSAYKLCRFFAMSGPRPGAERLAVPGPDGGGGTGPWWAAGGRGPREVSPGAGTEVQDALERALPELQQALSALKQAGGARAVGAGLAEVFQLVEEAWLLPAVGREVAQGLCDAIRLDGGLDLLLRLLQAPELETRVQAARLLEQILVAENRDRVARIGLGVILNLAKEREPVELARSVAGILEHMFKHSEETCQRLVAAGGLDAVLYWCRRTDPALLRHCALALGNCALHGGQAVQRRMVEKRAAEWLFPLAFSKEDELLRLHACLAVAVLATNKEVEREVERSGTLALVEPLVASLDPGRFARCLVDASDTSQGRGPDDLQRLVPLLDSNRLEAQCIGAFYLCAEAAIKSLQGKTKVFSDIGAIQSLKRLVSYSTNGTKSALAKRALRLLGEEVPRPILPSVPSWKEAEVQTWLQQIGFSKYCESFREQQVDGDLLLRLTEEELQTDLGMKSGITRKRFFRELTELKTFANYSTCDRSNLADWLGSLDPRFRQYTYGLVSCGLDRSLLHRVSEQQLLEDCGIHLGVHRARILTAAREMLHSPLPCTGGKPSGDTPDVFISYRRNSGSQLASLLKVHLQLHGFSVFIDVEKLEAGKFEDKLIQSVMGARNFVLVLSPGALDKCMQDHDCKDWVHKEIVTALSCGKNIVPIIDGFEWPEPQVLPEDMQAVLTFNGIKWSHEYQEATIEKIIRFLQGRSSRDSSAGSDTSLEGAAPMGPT

Structure (SMILES): CCN(CC)CCNC(C(=O)OCCC(C)C)c1ccccc1 (stereo not drawn)
- nuclear beta-catenin stimulation ([1]; at 10 µM): -0.8% (inactive)
- nuclear beta-catenin stimulation ([1]; stimulation, at 2 µM): -0.5%
- insulin secretion stimulation [2]: 32.4% (active)
- viability decrease [3]: 6.1% (inactive)
- tube area decrease [4]: -3.9% (inactive)
- GLP1 secretion stimulation [5]: 8.2% (inactive)
- inhibition of viability [6]: 0.2% (inactive)
- viability decrease (inhibition) [7]: 26.1% (inactive)
- viability decrease (inhibition) [8]: 9.9% (inactive)
- red/green cell ratio (normalised) [9]: 1.16 (inactive)
- normalised cell number [9, 15]: 0.66
- normalised cell number [9, 16]: 0.76
- fold change [10, 17]: 0.979 (inactive)
- fold change [10, 18]: 0.754
- cell count [10, 19]: 8430
- cell count [10, 20]: 8620
- z-score [11, 21]: 0.328 (inactive)
- z-score [11, 22]: 0.121
- remaining NAD [12]: 10 nM (inactive)

Structure (SMILES): CC1CCc2c(N3CCC(O)CC3)c(F)cc3c(=O)c(C(=O)O)cn1c23 (stereo not drawn)
- parasite load remaining [13]: 84.8% (inactive) and 5.38% (inactive)
- viability [13]: 88.5% and 76.5%
- nuclear beta-catenin stimulation ([1]; at 10 µM): 0% (inactive)
- nuclear beta-catenin stimulation ([1]; stimulation, at 2 µM): 0.1%
- insulin secretion stimulation [2]: 1.15% (inactive)
- viability decrease [3]: 74.1% (active)
- tube area decrease [4]: -22.8% (inactive)
- GLP1 secretion stimulation [5]: 4% (inactive)
- inhibition of viability [6]: 59% (active)
- viability decrease (inhibition) [7]: 37.2% (inactive)
- viability decrease (inhibition) [8]: 5.4% (inactive)
- red/green cell ratio (normalised) [9]: 0.89 (inactive)
- normalised cell number [9, 15]: 0.98
- normalised cell number [9, 16]: 0.87
- fold change [10, 17]: 0.9 (inactive) and 0.988 (inactive) and 0.927 (inactive)
- fold change [10, 18]: 0.795 and 0.525 and 0.967
- cell count [10, 19]: 8750 and 7880 and 9830
- cell count [10, 20]: 9720 and 7980 and 10600
- z-score [11, 21]: -0.315 (inactive) and -0.705 (inactive) and 0.586 (inactive)
- z-score [11, 22]: -0.0888 and -0.895 and -0.392
- remaining NAD [12]: 10 nM (inactive)

Structure (SMILES): COc1cc(C(=O)N2CCOCC2)cc(OC)c1OC
- parasite load remaining [13]: 75.3% (inactive)
- viability [13]: 105%
- nuclear beta-catenin stimulation ([1]; at 10 µM): 0.3% (inactive)
- nuclear beta-catenin stimulation ([1]; stimulation, at 2 µM): -0.7%
- insulin secretion stimulation [2]: -1.8% (inactive)
- viability decrease [3]: 14.1% (inactive)
- tube area decrease [4]: -2.8% (inactive)
- GLP1 secretion stimulation [5]: 6.1% (inactive)
- inhibition of viability [6]: -2.4% (inactive)
- viability decrease (inhibition) [7]: 30.7% (inactive)
- viability decrease (inhibition) [8]: 20.1% (inactive)
- red/green cell ratio (normalised) [9]: 1.06 (inactive)
- normalised cell number [9, 15]: 1.01
- normalised cell number [9, 16]: 1.07
- fold change [10, 17]: 0.951 (inactive)
- fold change [10, 18]: 1.55
- cell count [10, 19]: 11700
- cell count [10, 20]: 12300
- z-score [11, 21]: 0.673 (inactive)
- z-score [11, 22]: 0.477
- remaining NAD [12]: 10 nM (inactive)

Structure (SMILES): CCCOc1cc(N)ccc1C(=O)OCCN(CC)CC
- survival [14]: 9.5 (inactive)
- parasite load remaining [13]: 77.2% (inactive)
- viability [13]: 75.5%
- nuclear beta-catenin stimulation ([1]; at 10 µM): 0% (inactive)
- nuclear beta-catenin stimulation ([1]; stimulation, at 2 µM): 0.6%
- insulin secretion stimulation [2]: 4.5% (inactive)
- viability decrease [3]: -4.1% (inactive)
- tube area decrease [4]: -15.3% (inactive)
- GLP1 secretion stimulation [5]: -1.7% (inactive)
- inhibition of viability [6]: -3.9% (inactive)
- viability decrease (inhibition) [7]: 4% (inactive)
- viability decrease (inhibition) [8]: -9.1% (inactive)
- red/green cell ratio (normalised) [9]: 1 (inactive)
- normalised cell number [9, 15]: 1.21
- normalised cell number [9, 16]: 1.21
- fold change [10, 17]: 0.973 (inactive)
- fold change [10, 18]: 0.697
- cell count [10, 19]: 9580
- cell count [10, 20]: 9850
- z-score [11, 21]: -0.734 (inactive)
- z-score [11, 22]: -0.617
- remaining NAD [12]: 10 nM (inactive)
